Bioassay records from PubChem BioAssay.
mTORC1 inh: mTORC1 pathway inhibition measured by phospho-rpS6; AID 493208; 44,000 tested, 0.78% active; Potency, µM (top dose mostly 38.3 µM), inactives show at the highest dose activity change, negative = inhibition, actives largely listed as inhibitors; Tsc2-/- p53-/- MEF, phospho-rpS6 immunofluorescence/PI, 24 h;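 further: plate controls were DMSO for no effect and rapamycin for full effect; nearly all actives have a fitted effect of over 50% in size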
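Plate MEFs (Tsc2-/-, p53-/-, empty vector) in DMEM/10% FBS; after 24 h add compound, incubate 24 h at 37 degree Celsius; fix in PFA/TX-100, block, stain phospho-rpS6 and 10 uM PI; scan at 488 nm; report % positive cells.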
OvCa metastasis: ovarian cancer metastasis inhibition, 3D TME model; SKOV3ip1-GFP adhesion/invasion on 3D omental model, fluorescence; Potency, µM (top dose mostly 45.8 µM), for the others: at the highest dose activity change, negative = inhibition, usual class: inhibitors; 46,000 tested, 0.1% active;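 further: plate controls were DMSO wells for no effect and tomatine positive control wells for full effect; nearly all actives have a fitted effect of over 65% in size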
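qHTS, 4-pt dose (0.36-46 umol/L); SKOV3ip1-GFP, 1,200 cells/well, no FBS; primary omental fibroblast/mesothelial co-culture 48 h pre-grown; 2 h RT + 16 h 37 C; PBS wash, 4% PFA; GFP count 488/509 nm.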
p53null 32C tox: selectivity test: cytotoxicity in p53 null cells, permissive temperature; H1299-neo p53 null cells, ATP luminescence, 24 h, 32C; Potency, µM (doses to about 46.1 µM), without a hit: at the highest dose activity change, negative = cytotoxicity, usual class: cytotoxic; 55,000 tested, 0.62% active; AID 903;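 further: 0% = DMSO only and -100% = full killing by 100 µM tamoxifen; nearly all actives have a fitted effect of over 55% in size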
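AC50 values derive from Hill modelling of qHTS concentration-response data (up to 46 uM) in H1299-neo cells. Cells were treated 24 h at 32C following overnight attachment at 37C; viability was read as cellular ATP.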
p53null 39C kill: p53 null cell cytotoxicity, nonpermissive temperature | 55,000 tested, 0.97% active | Potency, µM (top dose mostly 46.1 µM), for inactives: at the highest dose activity, negative = cell killing, usual class: cytotoxic | H1299 p53-null (neo) cells, 39C, ATPlite viability, 24 h | AID 904;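 further: 0% = DMSO only and -100% = full killing by 100 µM tamoxifen; nearly all actives have a fitted effect of over 50% in size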
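Temperature-shift cytotoxicity format: compound titrations on p53-null or A138V-expressing H1299 cells held 24 hr at 39C, cell ATP then measured, AC50 from Hill model.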
S16 viability: cytotoxicity in S16 Pmp22-F2sN Schwann cells; 43,000 tested, 0.48% active; S16 Pmp22-F2sN Schwann cells viability, CellTiter-Glo, 24 h; Potency, µM (top dose mostly 57.5 µM), inactives show at the highest dose activity change, negative = cytotoxicity, actives largely listed as cytotoxic; further: nearly all actives have a fitted effect of over 65% in size
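Luminescence from CellTiter-Glo, read by CCD camera after a 15 min room-temperature incubation, served as the viability signal. Reporter Schwann cells (S16 Pmp22-F2sN) had been treated with pin-transferred compounds for 24 h at 37C.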
PMP22 txn: modulates PMP22 transcription in S16 Schwann cells. S16 Pmp22-F2sN Schwann cells (luciferase reporters placed in the Pmp22 gene), FLuc/NLuc coincidence luminescence, 24 h. Potency, µM (top dose mostly 57.5 µM), inactives show at the highest dose activity change, negative = inhibition, usual class: inhibitors. 43,000 tested, 2% active. AID 1508649; active means clear falling dose curves in both reporters; inconclusive means both reporters move, but less clearly or upward; inactive means either reporter flat; the % is the NLuc reporter signal
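Reporter cells (S16 Pmp22-F2sN, 500–1,000 per well) exposed to compounds for 24 h, 37C, 5% CO2; lysis with FLuc read after 10 min, then Stop&Glo and NLuc read after 10 min.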
The depositor's hits bear a star. A selection: hits, their analogues and other compounds. The true share with any hit is near 3%. Unless noted, the call rests on the fitted dose curve; in most records, active means well fitted curve in the direction sought with a large enough effect; inconclusive means small, poorly fitted or top-dose-only effect, or another doubt; inactive means no such curve, though single readings can be large; an effect the other way counts as inactive or inconclusive. Unless noted, on the % scale 0 is the no-effect control and ±100 the full control effect; potency means the concentration at half of the fitted maximal effect.

For CCOC(=O)c1[nH]c2ccccc2c1NC(=O)c1ccccc1OC the results were mTORC1 inh 2%, OvCa metastasis inconclusive, p53null 32C tox 7%, p53null 39C kill 16µM*, S16 viability inconclusive and PMP22 txn inconclusive.
`CCn1cnc2cc(NC(=O)c3ccco3)ccc21` gave p53null 32C tox 10µM* and p53null 39C kill 13µM*.
Screening COc1ccc(-c2noc(-c3cccc(OC)c3OC)n2)cc1 returned mTORC1 inh -14%, OvCa metastasis -2%, p53null 32C tox 13µM*, p53null 39C kill 18µM*, S16 viability 3% and PMP22 txn 0%.
For CCC(C(=O)NCCc1ccc(OC)c(OC)c1OC)n1nc(C)c2sc3ccccc3c2c1=O (configuration not stated) the results were mTORC1 inh 1%, OvCa metastasis 0%, p53null 32C tox -11%, p53null 39C kill 1%, S16 viability inconclusive and PMP22 txn inconclusive.
For COc1ccc(/C=C/C(=O)Nc2ccc3nc4c(c(Nc5ccccc5OC)c3c2)CCCC4)cc1 the results were mTORC1 inh 2.3µM*, OvCa metastasis 1.3µM*, p53null 32C tox -9%, p53null 39C kill inconclusive, S16 viability inconclusive and PMP22 txn inconclusive.
CNC1[C@H](O)C(O[C@@H]2C(O)C(O[C@H]3O[C@H]([C@@H](C)NC)CC[C@H]3N)[C@@H](N)C[C@H]2N)OC[C@]1(C)O (some centres not stated) was read as OvCa metastasis 6%.
`CCNc1nc2c(c(=O)n(C)c(=O)n2C)n1Cc1ccc(F)cc1` gave mTORC1 inh inconclusive, OvCa metastasis -1%, p53null 32C tox -2%, p53null 39C kill 7%, S16 viability inconclusive and PMP22 txn inconclusive.
Screening Cc1cc(C)c(NC(=O)Cn2c(=O)n(Cc3ccc(C(=O)NCc4ccco4)cc3)c(=O)c3sccc32)c(C)c1 returned mTORC1 inh -6%, OvCa metastasis -2%, p53null 32C tox inconclusive, p53null 39C kill 10µM*, S16 viability -6% and PMP22 txn inconclusive.
Screening COc1ccc2oc(=Nc3ccccc3)c(-c3nc4ccccc4[nH]3)cc2c1 returned p53null 32C tox 11µM*.
COc1cc2c(cc1-c1c(C)noc1C)ncc1[nH]c(=O)n([C@H](C)c3ccccn3)c12 was read as OvCa metastasis 54%.
Screening CCOc1ccc(-n2c(SCC(=O)NC3CCCCC3)nc3c([nH]c4ccccc43)c2=O)cc1 returned mTORC1 inh 2%, OvCa metastasis -6%, p53null 32C tox 5%, p53null 39C kill 80%, S16 viability 7% and PMP22 txn -4%.
`CCOc1ccc(C(=O)Nc2onc3c2CCCC3)cc1` gave mTORC1 inh 2%, OvCa metastasis 1%, p53null 32C tox 6.3µM*, p53null 39C kill 4µM*, S16 viability -2% and PMP22 txn inconclusive.
Screening Cc1cc(-c2ccc(CC(=O)Nc3ccc(-c4cccnc4)cc3)cc2)ccn1 returned OvCa metastasis -12%.
COc1ccc(OCC(=O)Nc2ccc(-c3nc4cc(C)c(C)cc4o3)cc2)cc1 was read as mTORC1 inh -1%, OvCa metastasis -9%, p53null 32C tox -9%, p53null 39C kill 7%, S16 viability 7% and PMP22 txn -3%.
Screening CCc1ccccc1-n1nnc(-c2nc(-c3ccccc3F)no2)c1C returned mTORC1 inh 1%, OvCa metastasis inactive, p53null 32C tox inconclusive, p53null 39C kill -23%, S16 viability 2% and PMP22 txn inconclusive.
Screening CC(=O)c1ccc(S(=O)(=O)Nc2ccc(-c3ccc(N4CCCCC4)nn3)cc2)cc1 returned mTORC1 inh -3%, OvCa metastasis 5%, p53null 32C tox inconclusive and p53null 39C kill 16µM*.
CC1=C(CC(=O)O)c2cc(F)ccc2C1=Cc1ccc(S(C)=O)cc1 (configuration not stated) was read as OvCa metastasis 37%.
`CCc1cccc(CC)c1NC(=O)N1Cc2[nH]nc(NC(=O)c3ccc(N4CCN(C)CC4)cc3)c2C1` gave OvCa metastasis -40%.
